Compounds without any hit were thinned out: in the full panel of roughly 79,000, 15% have a hit. Cut-off read from the data, not from the text of the source: active = growth inhibition above about 70%; inactive = the rest.
Assays:
[1] = NCI Yeast Anticancer Drug Screen. Data for the rad52 strain (AID 147);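 note: 0% = growth of vehicle-treated control cultures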; conditions: S. cerevisiae rad52 mutant growth inhibition, active compounds read high
Method in brief: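 Compounds are applied to a genetically defined yeast strain lacking normal DNA damage repair, and inhibition of growth is expressed relative to cultures given vehicle only.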

[2] = NCI Yeast Anticancer Drug Screen. Data for the wt1 strain (AID 149);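 note: 0% = growth of vehicle-treated wt1 cultures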; conditions: S. cerevisiae wt1 strain (SPY 50644) growth inhibition, active compounds read high
Method in brief: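 wt1 strain grown with compound or vehicle; inhibition taken from the growth difference.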

[3] = NCI Yeast Anticancer Drug Screen. Data for the rad50EPP+ strain (AID 151);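 note: 0% = growth of vehicle-treated control cultures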; conditions: S. cerevisiae rad50 mutant strain, active compounds read high
Method in brief: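 Compounds were applied to the rad50EPP+ yeast strain, which bears a defined DNA repair alteration, and growth inhibition was determined relative to vehicle-treated cultures.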

[4] = NCI Yeast Anticancer Drug Screen. Data for the mgt1 strain (AID 153); conditions: S. cerevisiae mgt1 mutant growth inhibition, active compounds read high
Method in brief: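 Strain: mgt1 yeast, one of a set carrying defined DNA damage repair or cell cycle control alterations. Compound-treated growth compared with vehicle.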

[5] = NCI Yeast Anticancer Drug Screen. Data for the rad50 strain (AID 155);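 note: 0% = growth of vehicle-only cultures of the same strain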; conditions: S. cerevisiae rad50 strain growth inhibition, active compounds read high
Method in brief: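 DNA repair mutant yeast, compound exposure, growth read-out; inhibition is taken relative to vehicle.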

[6] = NCI Yeast Anticancer Drug Screen. Data for the mec2-1 strain (AID 157); conditions: S. cerevisiae mec2-1 strain, active compounds read high
Method in brief: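 Strain: mec2-1 (DNA repair/cell cycle alteration). Compound exposure, then growth measured; inhibition expressed relative to vehicle.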

[7] = NCI Yeast Anticancer Drug Screen. Data for the rad14 strain (AID 159);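 note: 0% = growth of vehicle-treated control cultures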; conditions: S. cerevisiae rad14 strain growth inhibition, active compounds read high
Method in brief: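 DNA repair-defective yeast, compound-exposed; % growth inhibition derived by comparison with vehicle-treated controls.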

[8] = at 5.0 µM (retest, dose inferred, filed as 0.5)
[9] = at 50.0 µM (retest, dose inferred, filed as 5.0)

Measured: growth inhibition

C[Si](C)(C)CNC(=O)OCc1ccccc1
inactive: [1]; at 1.2 µM -1% | [1]; at 3.7 µM -4% | [1]; at 11.0 µM 6% | [1]; at 33.0 µM 2% | [1]; at 100.0 µM 16% | [2]; at 1.2 µM 2% | [2]; at 3.7 µM -2% | [2]; at 11.0 µM -3% | [2]; at 33.0 µM -4% | [2]; at 100.0 µM -3% | [3]; at 1.2 µM 1% | [3]; at 3.7 µM -1% | [3]; at 11.0 µM 10% | [3]; at 33.0 µM 21% | [3]; at 100.0 µM 41% | [4]; at 1.2 µM 7% | [4]; at 3.7 µM 5% | [4]; at 11.0 µM -5% | [4]; at 33.0 µM -4% | [4]; at 100.0 µM 12% | [5]; at 1.2 µM 1% | [5]; at 3.7 µM -10% | [5]; [8] -1% | [5]; at 11.0 µM 1% | [5]; at 33.0 µM 19% | [5]; [9] -8% | [5]; at 50.0 µM 37.1% | [5]; at 100.0 µM 56% | [6]; at 1.2 µM -2% | [6]; at 3.7 µM -3% | [6]; [8] -1% | [6]; at 11.0 µM 1% | [6]; at 33.0 µM 1% | [6]; [9] 32% | [6]; at 50.0 µM 21.9% | [6]; at 100.0 µM 11% | [7]; at 1.2 µM -1% | [7]; at 3.7 µM -1% | [7]; at 11.0 µM 0% | [7]; at 33.0 µM 0% | [7]; at 100.0 µM 6%

Source: PubChem BioAssay (NCI)
